Test results taken from PubChem BioAssay AID1159580 (chemical genetic matrix, 2015).
Screen size: about 5,500 compounds; about 2,000 (36%) were called active. Inconclusive results (about 18%) are left out. Cut-off read from the data, not from the text of the source: active = normalized growth mostly below about 0.91 (no sharp cut-off); inconclusive = no clear call, values can overlap the other calls; inactive = mostly above about 0.92. The list shows a part of the results.

Assay: chemical genetic growth profiling, strain panel (AID 1159580);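 note: tested at 20 µM; growth read once vehicle control cultures reached saturation at 30 °C; 1 = growth at the plate median or of vehicle wells; lower values mean less growth of the strain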
Details: growth OD

Measured: normalized growth

CC(=O)Oc1ccc2c(c1)CCC1C2CC[C@@]2(C)C1CC[C@@H]2OC(C)=O (stereo not given in full)
active: S. cerevisiae deletion strains, locus YLR262C, strain YPT6 (second series), stronger effect = lower value 0.663
inactive: S. cerevisiae deletion strains, locus YJR075W, strain HOC1, stronger effect = lower value 0.957 | S. cerevisiae deletion strains, locus YKL009W, strain mrt4, stronger effect = lower value 0.956 | S. cerevisiae deletion strains, locus YKL068W, stronger effect = lower value 0.971 | S. cerevisiae deletion strains, locus YKL085W, strain MDH1 (second series), stronger effect = lower value 0.959 | S. cerevisiae deletion strains, locus YKL085W, strain MDH1, stronger effect = lower value 0.959 | S. cerevisiae deletion strains, locus YKL160W, strain elf1, stronger effect = lower value 1 | S. cerevisiae deletion strains, locus YKL190W, strain CNB1, stronger effect = lower value 0.961 | S. cerevisiae deletion strains, locus YKR001C, strain vps1, stronger effect = lower value 0.98 | S. cerevisiae deletion strains, locus YKR026C, strain gcn3, stronger effect = lower value 0.973 | S. cerevisiae deletion strains, locus YKR091W, strain srl3, stronger effect = lower value 0.99 | S. cerevisiae deletion strains, locus YLL001W, strain dnm1, stronger effect = lower value 0.96 | S. cerevisiae deletion strains, locus YLL026W, stronger effect = lower value 0.991 | S. cerevisiae deletion strains, locus YLL041C, strain sdh2, stronger effect = lower value 0.996 | S. cerevisiae deletion strains, locus YLR027C, strain aat2, stronger effect = lower value 0.997 | S. cerevisiae deletion strains, locus YLR039C, strain RIC1, stronger effect = lower value 0.838 | S. cerevisiae deletion strains, locus YLR058C, strain SHM2, stronger effect = lower value 0.968 | S. cerevisiae deletion strains, locus YLR102C, strain apc9, stronger effect = lower value 0.968 | S. cerevisiae deletion strains, locus YLR113W, strain HOG1, stronger effect = lower value 0.911 | S. cerevisiae deletion strains, locus YLR221C, strain rsa3, stronger effect = lower value 0.958 | S. cerevisiae deletion strains, locus YLR258W, strain gsy2, stronger effect = lower value 0.991 | S. cerevisiae deletion strains, locus YLR262C, strain YPT6, stronger effect = lower value 0.729 | S. cerevisiae deletion strains, locus YLR268W, strain sec22, stronger effect = lower value 0.986 | S. cerevisiae deletion strains, locus YLR320W, strain mms22, stronger effect = lower value 0.908 | S. cerevisiae deletion strains, locus YLR330W, strain CHS5, stronger effect = lower value 0.981 | S. cerevisiae deletion strains, locus YLR342W, strain FKS1 (second series), stronger effect = lower value 1.03 | S. cerevisiae deletion strains, locus YLR342W, strain FKS1, stronger effect = lower value 0.969 | S. cerevisiae deletion strains, locus YLR357W, strain rsc2, stronger effect = lower value 1 | S. cerevisiae deletion strains, locus YLR370C, strain arc18, stronger effect = lower value 0.977 | S. cerevisiae deletion strains, locus YLR371W, strain rom2, stronger effect = lower value 0.981 | S. cerevisiae deletion strains, locus YLR384C, strain iki3, stronger effect = lower value 0.985 | S. cerevisiae deletion strains, locus YLR418C, strain cdc73, stronger effect = lower value 0.963 | S. cerevisiae deletion strains, locus YML016C, strain PPZ1, stronger effect = lower value 0.974 | S. cerevisiae deletion strains, locus YML032C, strain rad52, stronger effect = lower value 0.974 | S. cerevisiae deletion strains, locus YML120C, strain ndi1, stronger effect = lower value 0.97 | S. cerevisiae deletion strains, locus YML124C, strain tub3, stronger effect = lower value 0.965 | S. cerevisiae deletion strains, locus YMR058W, strain fet3, stronger effect = lower value 1 | S. cerevisiae deletion strains, locus YMR078C, strain ctf18, stronger effect = lower value 0.964 | S. cerevisiae deletion strains, locus YMR125W, strain sto1, stronger effect = lower value 0.994 | S. cerevisiae deletion strains, locus YMR129W, stronger effect = lower value 0.989 | S. cerevisiae deletion strains, locus YMR205C, strain PFK2, stronger effect = lower value 0.947 | S. cerevisiae deletion strains, locus YMR223W, strain ubp8, stronger effect = lower value 0.984 | S. cerevisiae deletion strains, locus YMR231W, strain pep5, stronger effect = lower value 1.02 | S. cerevisiae deletion strains, locus YMR263W, strain SAP30, stronger effect = lower value 0.967 | S. cerevisiae deletion strains, locus YMR307W, strain GAS1, stronger effect = lower value 1.12 | S. cerevisiae deletion strains, locus YNL067W, strain RPL9B, stronger effect = lower value 0.957 | S. cerevisiae deletion strains, locus YNL071W, strain lat1, stronger effect = lower value 0.97 | S. cerevisiae deletion strains, locus YNL128W, strain TEP1, stronger effect = lower value 0.986 | S. cerevisiae deletion strains, locus YNL183C, strain NPR1, stronger effect = lower value 0.894 | S. cerevisiae deletion strains, locus YNL209W, strain ssb2, stronger effect = lower value 1.02 | S. cerevisiae deletion strains, locus YNL233W, strain BNI4, stronger effect = lower value 0.938 | S. cerevisiae deletion strains, locus YNL248C, strain rpa49, stronger effect = lower value 0.986 | S. cerevisiae deletion strains, locus YNL250W, strain rad50, stronger effect = lower value 0.972 | S. cerevisiae deletion strains, locus YNL271C, strain bni1, stronger effect = lower value 0.996 | S. cerevisiae deletion strains, locus YNL298W, strain CLA4, stronger effect = lower value 0.969 | S. cerevisiae deletion strains, locus YNL307C, strain MCK1, stronger effect = lower value 0.958 | S. cerevisiae deletion strains, locus YNL322C, strain KRE1 (second series), stronger effect = lower value 0.988 | S. cerevisiae deletion strains, locus YNR049C, strain mso1, stronger effect = lower value 0.99 | S. cerevisiae deletion strains, locus YNR052C, strain pop2, stronger effect = lower value 0.985 | S. cerevisiae deletion strains, locus YOL006C, strain TOP1, stronger effect = lower value 0.796 | S. cerevisiae deletion strains, locus YOL012C, strain htz1 1.06 | S. cerevisiae deletion strains, locus YOL147C, strain pex11, stronger effect = lower value 0.969 | S. cerevisiae deletion strains, locus YOR001W, strain rrp6, stronger effect = lower value 0.972 | S. cerevisiae deletion strains, locus YOR061W, strain CKA2, stronger effect = lower value 0.937 | S. cerevisiae deletion strains, locus YOR069W, strain VPS5, stronger effect = lower value 0.987 | S. cerevisiae deletion strains, locus YOR070C, strain gyp1, stronger effect = lower value 1.01 | S. cerevisiae deletion strains, locus YOR080W, strain dia2, stronger effect = lower value 1.02 | S. cerevisiae deletion strains, locus YOR083W, strain WHI5, stronger effect = lower value 0.936 | S. cerevisiae deletion strains, locus YOR106W, strain vam3, stronger effect = lower value 1.03 | S. cerevisiae deletion strains, locus YOR136W, strain idh2, stronger effect = lower value 0.982 | S. cerevisiae deletion strains, locus YOR144C, strain elg1, stronger effect = lower value 0.968 | S. cerevisiae deletion strains, locus YOR184W, strain ser1, stronger effect = lower value 0.906 | S. cerevisiae deletion strains, locus YOR231W, strain MKK1, stronger effect = lower value 0.923 | S. cerevisiae deletion strains, locus YOR265W, strain rbl2, stronger effect = lower value 0.992 | S. cerevisiae deletion strains, locus YOR270C, strain vph1, stronger effect = lower value 0.968 | S. cerevisiae deletion strains, locus YOR290C, strain snf2, stronger effect = lower value 0.968 | S. cerevisiae deletion strains, locus YOR316C, strain cot1, stronger effect = lower value 0.965 | S. cerevisiae deletion strains, locus YPL051W, strain arl3, stronger effect = lower value 1.01 | S. cerevisiae deletion strains, locus YPL055C, strain LGE1, stronger effect = lower value 0.838 | S. cerevisiae deletion strains, locus YPL078C, strain atp4, stronger effect = lower value 1.04 | S. cerevisiae deletion strains, locus YPL106C, strain sse1, stronger effect = lower value 1.03 | S. cerevisiae deletion strains, locus YPL240C, strain hsp82, stronger effect = lower value 1 | S. cerevisiae deletion strains, locus YPL241C, strain CIN2, stronger effect = lower value 0.972 | S. cerevisiae deletion strains, locus YPL256C, strain CLN2, stronger effect = lower value 0.924 | S. cerevisiae deletion strains, locus YPR119W, strain clb2, stronger effect = lower value 0.955 | S. cerevisiae deletion strains, locus YPR141C, strain kar3, stronger effect = lower value 0.97 | S. cerevisiae deletion strains, locus YPR163C, strain tif3, stronger effect = lower value 0.979 | S. cerevisiae deletion strains, locus YPR167C, strain met16, stronger effect = lower value 0.975 | S. cerevisiae deletion strains, strain wtn01, stronger effect = lower value 0.972 | S. cerevisiae strains, strain wild type, stronger effect = lower value 0.958
